Experiments:
Assay in all cases: log2 ratio of Biotin-Ahx-Ub-VS probe labelling (fragment/DMSO); higher = less target engagement (more negative = stronger competition), active = hit call of the paper (q ≤ 0.05, log2 ratio ≤ -1)
Settings in all cases: compound concentration: 200 uM; treatment time: 3 h
[1] = target: T1, OTUD6B (UniProt Q8N6M0)
T1 sequence (whole entry): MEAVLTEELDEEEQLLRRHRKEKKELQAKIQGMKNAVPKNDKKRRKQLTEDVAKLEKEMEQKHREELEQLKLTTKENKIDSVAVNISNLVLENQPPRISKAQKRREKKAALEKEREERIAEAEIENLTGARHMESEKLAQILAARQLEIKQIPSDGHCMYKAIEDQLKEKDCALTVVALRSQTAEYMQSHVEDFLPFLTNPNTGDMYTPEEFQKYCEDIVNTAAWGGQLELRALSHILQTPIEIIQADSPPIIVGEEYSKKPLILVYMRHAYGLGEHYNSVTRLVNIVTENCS
Outline: (§1)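 Average log2 ratios of fragment over vehicle were obtained by unpaired t-test from global-median-normalised Spectronaut label-free quantities. Proteins with ≥2 unique peptides were included. HEK293T lysate (495 µg per sample) was treated in triplicate with fragment at 200 µM or vehicle for 3 h, then with Biotin-Ahx-Ub-VS at 0.5 µM final for 1 h, and labelled DUBs were NeutrAvidin-enriched and run by diaPASEF LC-MS/MS.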

[2] = target: T2, OTUD7B (UniProt Q6GQQ9)
T2 sequence (whole entry): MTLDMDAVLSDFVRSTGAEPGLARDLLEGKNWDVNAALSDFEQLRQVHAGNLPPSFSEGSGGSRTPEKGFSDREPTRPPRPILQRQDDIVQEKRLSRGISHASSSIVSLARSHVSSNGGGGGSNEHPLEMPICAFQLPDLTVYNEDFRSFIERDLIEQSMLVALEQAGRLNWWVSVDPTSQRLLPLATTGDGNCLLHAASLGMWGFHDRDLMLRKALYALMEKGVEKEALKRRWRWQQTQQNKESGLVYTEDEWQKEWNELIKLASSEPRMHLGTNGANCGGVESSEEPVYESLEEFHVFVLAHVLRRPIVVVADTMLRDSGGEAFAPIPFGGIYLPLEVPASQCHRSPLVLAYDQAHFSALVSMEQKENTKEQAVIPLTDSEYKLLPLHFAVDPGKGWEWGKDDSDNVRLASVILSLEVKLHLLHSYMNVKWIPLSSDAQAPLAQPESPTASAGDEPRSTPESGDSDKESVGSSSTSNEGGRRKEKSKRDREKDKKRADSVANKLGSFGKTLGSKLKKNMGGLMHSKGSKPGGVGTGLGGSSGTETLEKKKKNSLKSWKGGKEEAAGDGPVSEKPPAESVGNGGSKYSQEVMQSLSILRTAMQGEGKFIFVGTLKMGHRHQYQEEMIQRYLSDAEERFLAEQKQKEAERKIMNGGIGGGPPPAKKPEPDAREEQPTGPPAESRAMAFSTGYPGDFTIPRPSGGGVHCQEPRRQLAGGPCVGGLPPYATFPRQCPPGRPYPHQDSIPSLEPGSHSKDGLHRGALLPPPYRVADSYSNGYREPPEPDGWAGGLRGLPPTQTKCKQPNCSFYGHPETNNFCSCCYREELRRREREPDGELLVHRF
Outline: as §1

[3] = target: PRPF8 (UniProt Q6P2Q9)
Outline: as §1

[4] = target: T3, PSMD7 (UniProt P51665)
T3 sequence (whole entry): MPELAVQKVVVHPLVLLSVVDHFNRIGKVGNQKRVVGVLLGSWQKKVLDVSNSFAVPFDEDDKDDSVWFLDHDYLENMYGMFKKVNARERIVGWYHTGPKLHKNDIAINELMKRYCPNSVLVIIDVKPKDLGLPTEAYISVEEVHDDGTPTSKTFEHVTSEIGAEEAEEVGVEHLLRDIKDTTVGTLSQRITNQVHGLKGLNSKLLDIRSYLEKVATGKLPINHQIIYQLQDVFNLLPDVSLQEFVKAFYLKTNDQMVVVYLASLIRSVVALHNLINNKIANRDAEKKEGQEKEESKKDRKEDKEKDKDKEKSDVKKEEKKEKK
Outline: as §1

[5] = target: UCHL1 (UniProt P09936)
Outline: as §1

[6] = target: T4, UCHL3 (UniProt P15374)
T4 sequence (whole entry): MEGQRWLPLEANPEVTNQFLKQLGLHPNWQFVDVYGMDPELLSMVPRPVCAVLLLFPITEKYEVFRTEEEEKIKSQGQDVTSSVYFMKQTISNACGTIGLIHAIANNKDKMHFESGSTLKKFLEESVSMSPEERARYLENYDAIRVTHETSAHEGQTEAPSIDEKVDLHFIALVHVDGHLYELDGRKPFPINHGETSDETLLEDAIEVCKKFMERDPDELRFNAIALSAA
Outline: as §1

[7] = target: T5, UCHL5 (UniProt Q9Y5K5)
T5 sequence (whole entry): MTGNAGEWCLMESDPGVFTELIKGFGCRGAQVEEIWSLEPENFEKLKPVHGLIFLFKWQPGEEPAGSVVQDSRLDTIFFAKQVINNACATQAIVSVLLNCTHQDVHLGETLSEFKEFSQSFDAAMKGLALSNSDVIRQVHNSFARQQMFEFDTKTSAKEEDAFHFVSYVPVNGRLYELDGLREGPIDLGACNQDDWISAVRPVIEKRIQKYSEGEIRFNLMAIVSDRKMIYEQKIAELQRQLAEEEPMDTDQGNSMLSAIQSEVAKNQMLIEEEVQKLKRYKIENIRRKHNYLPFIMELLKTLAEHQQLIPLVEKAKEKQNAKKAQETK
Outline: as §1

[8] = target: USP10 (UniProt Q14694)
Outline: as §1

[9] = target: T6, USP15 (UniProt Q9Y4E8)
T6 sequence (whole entry): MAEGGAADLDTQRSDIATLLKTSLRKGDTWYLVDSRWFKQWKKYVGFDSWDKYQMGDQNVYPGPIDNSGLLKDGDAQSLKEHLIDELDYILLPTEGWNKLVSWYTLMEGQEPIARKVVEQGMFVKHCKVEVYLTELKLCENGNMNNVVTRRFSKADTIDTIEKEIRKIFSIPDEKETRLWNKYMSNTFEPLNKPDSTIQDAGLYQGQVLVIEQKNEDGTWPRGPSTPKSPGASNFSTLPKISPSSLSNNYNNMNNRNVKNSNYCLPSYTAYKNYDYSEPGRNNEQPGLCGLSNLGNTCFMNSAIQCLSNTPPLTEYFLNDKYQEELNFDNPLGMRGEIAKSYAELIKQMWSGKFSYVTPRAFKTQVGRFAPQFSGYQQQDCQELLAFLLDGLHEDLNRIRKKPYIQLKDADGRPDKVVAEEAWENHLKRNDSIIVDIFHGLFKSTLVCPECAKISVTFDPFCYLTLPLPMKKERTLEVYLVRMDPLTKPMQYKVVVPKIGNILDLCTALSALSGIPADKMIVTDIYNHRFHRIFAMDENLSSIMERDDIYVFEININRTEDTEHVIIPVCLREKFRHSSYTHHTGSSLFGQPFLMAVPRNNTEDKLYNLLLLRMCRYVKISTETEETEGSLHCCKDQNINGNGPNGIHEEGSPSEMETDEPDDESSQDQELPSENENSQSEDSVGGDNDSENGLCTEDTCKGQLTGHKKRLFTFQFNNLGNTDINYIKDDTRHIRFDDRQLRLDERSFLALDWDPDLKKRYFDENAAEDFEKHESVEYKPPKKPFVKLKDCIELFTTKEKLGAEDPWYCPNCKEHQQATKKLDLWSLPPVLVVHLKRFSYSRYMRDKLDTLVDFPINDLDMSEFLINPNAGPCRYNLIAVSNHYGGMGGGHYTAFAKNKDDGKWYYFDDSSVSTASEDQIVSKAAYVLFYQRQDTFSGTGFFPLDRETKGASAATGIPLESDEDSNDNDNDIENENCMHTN
Outline: as §1

[10] = target: USP16 (UniProt Q9Y5T5)
Outline: as §1

Measured: log2 ratio of Biotin-Ahx-Ub-VS probe labelling

Sequence of UCHL1 (P09936 whole entry, looked up): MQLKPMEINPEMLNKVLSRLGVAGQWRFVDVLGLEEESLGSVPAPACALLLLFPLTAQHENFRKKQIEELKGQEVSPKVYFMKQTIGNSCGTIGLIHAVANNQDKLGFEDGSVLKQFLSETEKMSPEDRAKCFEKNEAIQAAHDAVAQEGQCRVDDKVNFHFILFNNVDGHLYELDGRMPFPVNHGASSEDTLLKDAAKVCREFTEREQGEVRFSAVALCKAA
Sequence of USP10 (Q14694 whole entry): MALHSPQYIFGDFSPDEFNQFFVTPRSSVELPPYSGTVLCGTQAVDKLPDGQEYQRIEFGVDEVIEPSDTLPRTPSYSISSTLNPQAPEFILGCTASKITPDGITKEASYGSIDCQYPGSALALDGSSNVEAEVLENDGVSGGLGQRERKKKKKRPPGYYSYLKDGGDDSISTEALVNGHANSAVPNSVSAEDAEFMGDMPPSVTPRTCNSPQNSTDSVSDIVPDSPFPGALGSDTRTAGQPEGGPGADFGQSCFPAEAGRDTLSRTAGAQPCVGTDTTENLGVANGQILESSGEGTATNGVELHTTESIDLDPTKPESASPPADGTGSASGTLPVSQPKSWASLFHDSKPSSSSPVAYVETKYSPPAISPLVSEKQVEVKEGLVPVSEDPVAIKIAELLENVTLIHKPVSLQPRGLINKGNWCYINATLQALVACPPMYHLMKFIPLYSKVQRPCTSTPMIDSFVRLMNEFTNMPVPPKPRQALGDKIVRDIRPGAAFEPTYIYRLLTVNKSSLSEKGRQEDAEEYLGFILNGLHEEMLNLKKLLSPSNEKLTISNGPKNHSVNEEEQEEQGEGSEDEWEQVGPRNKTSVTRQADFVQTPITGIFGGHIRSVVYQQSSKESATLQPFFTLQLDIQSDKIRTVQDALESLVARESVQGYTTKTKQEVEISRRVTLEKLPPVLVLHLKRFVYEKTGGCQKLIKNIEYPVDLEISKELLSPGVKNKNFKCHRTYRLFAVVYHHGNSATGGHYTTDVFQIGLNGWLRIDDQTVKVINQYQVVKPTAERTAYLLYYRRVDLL
Sequence of USP16 (Q9Y5T5 whole entry, looked up): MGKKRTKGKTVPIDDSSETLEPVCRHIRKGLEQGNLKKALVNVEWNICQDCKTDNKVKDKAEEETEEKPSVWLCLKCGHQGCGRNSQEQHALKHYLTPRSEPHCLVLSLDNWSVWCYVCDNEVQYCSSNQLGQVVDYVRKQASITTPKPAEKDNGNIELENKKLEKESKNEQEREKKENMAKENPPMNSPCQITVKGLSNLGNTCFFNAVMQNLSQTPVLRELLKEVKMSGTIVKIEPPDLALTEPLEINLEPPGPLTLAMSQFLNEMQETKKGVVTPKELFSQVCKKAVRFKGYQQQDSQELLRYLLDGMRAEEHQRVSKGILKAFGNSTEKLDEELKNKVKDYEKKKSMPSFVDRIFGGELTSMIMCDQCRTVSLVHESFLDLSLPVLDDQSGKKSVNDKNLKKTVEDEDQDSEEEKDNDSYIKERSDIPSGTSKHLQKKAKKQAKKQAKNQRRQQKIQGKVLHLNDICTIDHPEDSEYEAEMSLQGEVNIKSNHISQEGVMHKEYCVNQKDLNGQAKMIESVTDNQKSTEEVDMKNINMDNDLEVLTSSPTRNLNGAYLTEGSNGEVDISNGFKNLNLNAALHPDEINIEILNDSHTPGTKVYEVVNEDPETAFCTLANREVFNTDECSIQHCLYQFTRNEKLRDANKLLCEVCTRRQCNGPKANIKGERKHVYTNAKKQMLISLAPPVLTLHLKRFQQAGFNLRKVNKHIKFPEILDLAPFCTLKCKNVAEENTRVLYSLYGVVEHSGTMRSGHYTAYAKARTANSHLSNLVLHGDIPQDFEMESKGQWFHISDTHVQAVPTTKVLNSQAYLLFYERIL

CN(Cc1nc2ccccc2[nH]1)C(=O)CCl.Cl
inactive: [1] -0.0126 | [2] -0.039 | [3] 0.00724 | [4] -0.142 | [5] 0.185 | [6] 0.504 | [7] -0.121 | [8] -0.14 | [9] -0.17 | [10] -0.572
